Measured values from the supplement of paper PMC11732987, “Enantioselective OTUD7B fragment discovery through chemoproteomics screening and high-throughput optimisation” (Communications Chemistry, 2025).

What was measured:
Test in all cases: log2 ratio of Biotin-Ahx-Ub-VS probe labelling (fragment/DMSO); higher = less target engagement (more negative = stronger competition), active = hit call of the paper (q ≤ 0.05, log2 ratio ≤ -1)
Details in all cases: compound concentration: 200 uM; treatment time: 3 h
[1] = biological target: T1, USP19 (UniProt O94966)
T1 sequence (whole entry): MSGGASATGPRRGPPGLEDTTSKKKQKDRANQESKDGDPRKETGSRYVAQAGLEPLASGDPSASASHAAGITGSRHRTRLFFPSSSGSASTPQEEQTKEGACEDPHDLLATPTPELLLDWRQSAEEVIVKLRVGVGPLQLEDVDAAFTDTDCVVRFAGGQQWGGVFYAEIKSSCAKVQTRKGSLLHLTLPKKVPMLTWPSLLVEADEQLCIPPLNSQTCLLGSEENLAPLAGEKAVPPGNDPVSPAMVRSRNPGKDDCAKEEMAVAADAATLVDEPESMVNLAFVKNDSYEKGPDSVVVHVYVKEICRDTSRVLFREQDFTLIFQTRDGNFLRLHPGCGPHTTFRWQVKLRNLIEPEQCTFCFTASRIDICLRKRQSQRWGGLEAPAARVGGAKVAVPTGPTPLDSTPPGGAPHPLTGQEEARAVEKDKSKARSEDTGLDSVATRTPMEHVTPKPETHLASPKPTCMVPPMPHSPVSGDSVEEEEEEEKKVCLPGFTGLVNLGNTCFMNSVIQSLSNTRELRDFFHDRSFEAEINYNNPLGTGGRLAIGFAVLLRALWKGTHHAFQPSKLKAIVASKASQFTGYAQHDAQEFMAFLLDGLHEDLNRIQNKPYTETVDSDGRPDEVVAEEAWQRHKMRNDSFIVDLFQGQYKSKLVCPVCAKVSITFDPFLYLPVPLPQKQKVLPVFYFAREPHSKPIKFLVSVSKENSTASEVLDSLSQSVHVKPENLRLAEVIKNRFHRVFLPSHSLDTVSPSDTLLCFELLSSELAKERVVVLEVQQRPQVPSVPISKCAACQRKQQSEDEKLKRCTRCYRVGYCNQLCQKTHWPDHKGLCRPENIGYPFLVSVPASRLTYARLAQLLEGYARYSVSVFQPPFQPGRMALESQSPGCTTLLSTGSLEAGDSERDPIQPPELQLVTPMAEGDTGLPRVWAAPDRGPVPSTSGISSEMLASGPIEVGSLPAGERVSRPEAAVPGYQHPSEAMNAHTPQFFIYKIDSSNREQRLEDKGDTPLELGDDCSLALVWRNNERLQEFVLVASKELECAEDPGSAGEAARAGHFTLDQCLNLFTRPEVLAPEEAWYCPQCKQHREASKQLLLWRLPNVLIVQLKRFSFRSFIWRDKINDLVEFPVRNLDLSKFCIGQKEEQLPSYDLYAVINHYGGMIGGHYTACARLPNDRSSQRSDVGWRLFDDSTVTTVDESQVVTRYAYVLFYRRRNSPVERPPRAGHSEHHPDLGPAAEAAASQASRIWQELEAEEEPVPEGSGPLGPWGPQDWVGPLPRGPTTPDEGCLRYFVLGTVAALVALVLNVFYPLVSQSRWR
Outline: (§1)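 HEK293T lysate (495 µg per sample, in Tris/CHAPS/IGEPAL buffer with protease inhibitors) was treated in triplicate with fragment at 200 µM or with DMSO for 3 h. It was then treated with Biotin-Ahx-Ub-VS (0.5 µM final) for 1 h. Labelled DUBs were NeutrAvidin-enriched, digested with LysC and trypsin, and run by diaPASEF LC-MS/MS. Spectronaut label-free quantities were global-median-normalised. Values are average log2 ratios fragment/DMSO by unpaired t-test, using proteins with ≥2 unique peptides.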

[2] = biological target: USP24 (UniProt Q9UPU5)
USP24, sequence (Q9UPU5 whole entry): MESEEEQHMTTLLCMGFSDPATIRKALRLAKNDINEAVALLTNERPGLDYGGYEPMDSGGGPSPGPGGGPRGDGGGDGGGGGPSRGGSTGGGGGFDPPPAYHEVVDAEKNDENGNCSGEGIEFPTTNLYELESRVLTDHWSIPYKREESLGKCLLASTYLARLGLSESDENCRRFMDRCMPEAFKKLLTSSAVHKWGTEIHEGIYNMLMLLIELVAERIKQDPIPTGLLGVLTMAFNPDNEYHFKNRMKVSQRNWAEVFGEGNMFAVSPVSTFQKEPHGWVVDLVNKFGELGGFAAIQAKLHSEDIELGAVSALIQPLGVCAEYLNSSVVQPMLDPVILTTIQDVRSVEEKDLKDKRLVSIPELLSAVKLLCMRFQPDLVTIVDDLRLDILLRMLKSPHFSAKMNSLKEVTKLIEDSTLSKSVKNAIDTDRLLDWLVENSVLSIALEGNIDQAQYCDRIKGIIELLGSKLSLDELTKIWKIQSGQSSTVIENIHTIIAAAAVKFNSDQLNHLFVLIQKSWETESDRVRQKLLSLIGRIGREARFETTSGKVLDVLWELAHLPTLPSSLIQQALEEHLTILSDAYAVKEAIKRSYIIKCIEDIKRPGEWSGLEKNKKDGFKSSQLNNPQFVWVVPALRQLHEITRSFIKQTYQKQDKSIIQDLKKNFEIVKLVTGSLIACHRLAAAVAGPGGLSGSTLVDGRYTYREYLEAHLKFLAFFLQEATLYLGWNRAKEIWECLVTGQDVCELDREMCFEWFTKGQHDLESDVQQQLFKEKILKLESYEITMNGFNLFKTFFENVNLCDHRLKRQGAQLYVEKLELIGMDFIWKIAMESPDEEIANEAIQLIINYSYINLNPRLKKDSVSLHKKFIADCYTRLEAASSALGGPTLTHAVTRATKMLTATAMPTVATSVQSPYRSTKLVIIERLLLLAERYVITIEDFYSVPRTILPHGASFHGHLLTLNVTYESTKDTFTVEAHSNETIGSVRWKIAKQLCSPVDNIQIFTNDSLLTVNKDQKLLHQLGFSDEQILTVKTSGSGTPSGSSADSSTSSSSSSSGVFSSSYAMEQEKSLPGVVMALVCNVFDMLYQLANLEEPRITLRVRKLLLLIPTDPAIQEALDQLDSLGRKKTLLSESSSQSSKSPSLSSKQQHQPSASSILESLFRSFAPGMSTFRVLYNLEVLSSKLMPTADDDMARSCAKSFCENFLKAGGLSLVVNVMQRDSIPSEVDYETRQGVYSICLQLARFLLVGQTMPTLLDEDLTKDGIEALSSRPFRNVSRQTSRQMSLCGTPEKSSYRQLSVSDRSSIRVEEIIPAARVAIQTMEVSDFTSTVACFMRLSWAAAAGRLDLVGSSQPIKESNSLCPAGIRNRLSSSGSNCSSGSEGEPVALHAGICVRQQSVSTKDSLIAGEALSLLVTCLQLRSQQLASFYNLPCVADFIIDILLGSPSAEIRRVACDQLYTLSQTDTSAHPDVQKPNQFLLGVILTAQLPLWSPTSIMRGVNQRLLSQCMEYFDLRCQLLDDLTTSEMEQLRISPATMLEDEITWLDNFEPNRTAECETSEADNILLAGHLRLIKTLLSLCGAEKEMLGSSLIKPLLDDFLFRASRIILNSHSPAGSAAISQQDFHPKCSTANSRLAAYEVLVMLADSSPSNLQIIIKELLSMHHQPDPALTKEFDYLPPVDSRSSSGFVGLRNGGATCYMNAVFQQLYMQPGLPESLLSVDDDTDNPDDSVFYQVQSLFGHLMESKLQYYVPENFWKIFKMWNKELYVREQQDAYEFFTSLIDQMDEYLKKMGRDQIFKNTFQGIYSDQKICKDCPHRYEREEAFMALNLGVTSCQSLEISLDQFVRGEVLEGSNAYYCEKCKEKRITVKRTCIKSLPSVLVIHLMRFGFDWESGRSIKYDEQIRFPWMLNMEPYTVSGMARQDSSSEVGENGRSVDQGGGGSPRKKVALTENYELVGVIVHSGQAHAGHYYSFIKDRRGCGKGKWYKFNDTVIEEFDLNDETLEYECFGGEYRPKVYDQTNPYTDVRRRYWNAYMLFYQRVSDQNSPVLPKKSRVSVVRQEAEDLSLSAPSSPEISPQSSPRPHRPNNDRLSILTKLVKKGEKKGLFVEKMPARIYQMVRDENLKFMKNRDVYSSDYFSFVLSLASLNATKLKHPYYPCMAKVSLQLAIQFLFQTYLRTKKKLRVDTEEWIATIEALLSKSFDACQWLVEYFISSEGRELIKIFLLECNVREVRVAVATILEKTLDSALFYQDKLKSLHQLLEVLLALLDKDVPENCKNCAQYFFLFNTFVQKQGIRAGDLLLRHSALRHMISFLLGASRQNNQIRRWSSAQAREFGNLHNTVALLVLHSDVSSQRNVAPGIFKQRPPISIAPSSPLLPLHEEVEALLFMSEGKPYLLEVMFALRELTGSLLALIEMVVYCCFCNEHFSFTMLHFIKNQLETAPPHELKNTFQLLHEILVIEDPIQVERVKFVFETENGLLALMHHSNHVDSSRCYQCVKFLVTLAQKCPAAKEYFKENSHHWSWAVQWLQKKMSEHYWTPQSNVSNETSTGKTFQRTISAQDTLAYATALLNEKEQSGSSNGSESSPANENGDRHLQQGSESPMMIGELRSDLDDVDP
Outline: as §1

[3] = biological target: T2, USP25 (UniProt Q9UHP3)
T2 sequence (whole entry): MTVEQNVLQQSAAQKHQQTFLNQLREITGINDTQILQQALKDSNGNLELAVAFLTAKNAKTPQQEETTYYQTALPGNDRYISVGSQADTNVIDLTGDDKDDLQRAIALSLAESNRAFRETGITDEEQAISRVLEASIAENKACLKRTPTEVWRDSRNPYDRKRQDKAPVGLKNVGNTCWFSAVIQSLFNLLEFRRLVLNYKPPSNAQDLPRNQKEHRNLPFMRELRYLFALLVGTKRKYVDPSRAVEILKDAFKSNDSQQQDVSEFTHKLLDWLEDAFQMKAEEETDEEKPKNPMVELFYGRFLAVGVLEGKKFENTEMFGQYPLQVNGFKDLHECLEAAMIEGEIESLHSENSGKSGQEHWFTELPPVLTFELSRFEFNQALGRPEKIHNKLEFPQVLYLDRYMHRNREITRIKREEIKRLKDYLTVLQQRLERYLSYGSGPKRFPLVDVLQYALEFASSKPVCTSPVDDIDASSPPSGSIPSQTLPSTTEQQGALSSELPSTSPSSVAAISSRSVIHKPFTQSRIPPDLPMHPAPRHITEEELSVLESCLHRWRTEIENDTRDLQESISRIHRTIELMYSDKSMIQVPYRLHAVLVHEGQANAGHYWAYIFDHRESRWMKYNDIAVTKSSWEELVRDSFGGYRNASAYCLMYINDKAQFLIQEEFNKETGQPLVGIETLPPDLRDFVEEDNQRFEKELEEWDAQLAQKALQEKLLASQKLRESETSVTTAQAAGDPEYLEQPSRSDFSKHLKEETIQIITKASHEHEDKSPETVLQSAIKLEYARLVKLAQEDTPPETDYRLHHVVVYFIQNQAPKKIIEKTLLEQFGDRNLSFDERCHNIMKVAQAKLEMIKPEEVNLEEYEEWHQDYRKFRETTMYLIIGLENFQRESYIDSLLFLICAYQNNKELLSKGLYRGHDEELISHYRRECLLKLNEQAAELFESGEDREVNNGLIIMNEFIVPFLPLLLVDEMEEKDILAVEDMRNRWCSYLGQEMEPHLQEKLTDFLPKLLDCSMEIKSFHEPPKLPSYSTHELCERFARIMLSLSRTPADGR
Outline: as §1

[4] = biological target: T3, USP28 (UniProt Q96RU2)
T3 sequence (whole entry): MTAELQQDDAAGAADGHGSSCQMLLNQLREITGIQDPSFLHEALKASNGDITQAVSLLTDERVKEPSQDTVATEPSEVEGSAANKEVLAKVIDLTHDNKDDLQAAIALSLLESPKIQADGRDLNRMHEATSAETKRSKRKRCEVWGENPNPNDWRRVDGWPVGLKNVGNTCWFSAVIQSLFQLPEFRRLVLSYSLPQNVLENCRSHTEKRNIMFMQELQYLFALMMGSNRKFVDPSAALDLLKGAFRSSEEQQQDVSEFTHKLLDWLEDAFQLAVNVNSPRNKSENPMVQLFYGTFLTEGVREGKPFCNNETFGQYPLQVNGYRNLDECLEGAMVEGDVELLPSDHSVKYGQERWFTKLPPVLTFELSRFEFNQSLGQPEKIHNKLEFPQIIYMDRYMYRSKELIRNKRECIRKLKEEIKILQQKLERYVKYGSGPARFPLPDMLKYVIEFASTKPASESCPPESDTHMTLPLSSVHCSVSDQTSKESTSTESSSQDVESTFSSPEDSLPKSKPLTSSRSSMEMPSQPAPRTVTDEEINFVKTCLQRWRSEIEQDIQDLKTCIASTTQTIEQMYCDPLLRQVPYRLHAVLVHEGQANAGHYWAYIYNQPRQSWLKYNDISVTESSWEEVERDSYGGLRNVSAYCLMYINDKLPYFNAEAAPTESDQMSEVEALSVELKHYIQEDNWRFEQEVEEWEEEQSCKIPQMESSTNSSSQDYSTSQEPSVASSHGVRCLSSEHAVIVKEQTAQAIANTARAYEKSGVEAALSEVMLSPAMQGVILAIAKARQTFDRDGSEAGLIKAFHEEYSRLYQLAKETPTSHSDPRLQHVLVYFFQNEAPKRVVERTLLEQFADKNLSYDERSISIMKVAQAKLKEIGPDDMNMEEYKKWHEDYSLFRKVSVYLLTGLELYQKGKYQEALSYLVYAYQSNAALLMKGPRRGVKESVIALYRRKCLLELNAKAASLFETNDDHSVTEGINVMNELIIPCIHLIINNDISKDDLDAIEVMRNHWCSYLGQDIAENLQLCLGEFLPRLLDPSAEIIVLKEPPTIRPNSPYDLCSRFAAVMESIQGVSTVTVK
Outline: as §1

Measured: log2 ratio of Biotin-Ahx-Ub-VS probe labelling

CN(CCc1ncc(Br)cn1)C(=O)CCl.Cl
inactive: [1] -0.155 | [2] -0.487 | [3] -0.445 | [4] -0.622
